# FMDV antiviral – antivirals against foot and mouth disease virus. FMDV antiviral cell-based qHTS. 410,000 tested, 1.2% active. AID 1159524. Potency, µM (titrated, usually from 57.9 µM), for inactives: top-dose activity change, negative = inhibition, usual class: inhibitors; calls by dose curve; tested in HEK293T cells; further: read-out not given here; potency means the concentration at half of the fitted maximal effect; nearly all actives have a fitted effect of over 45% in size
# HCV inhibitor – HCV inhibition; Potency, µM (doses to about 41.8 µM), for the others: at the top dose activity change, negative = inhibition, most hits filed as inhibitors; Huh7.5.1 HCVcc-Cre infection, luciferase reporter, 44 h; 340,000 tested, 3.4% active; active means well fitted inhibition curve with a large enough effect; inconclusive means small, poorly fitted or top-dose-only effect, or another doubt; inactive means no such curve, though single readings can be large or run the other way; further: potency means the concentration at half of the fitted maximal effect
#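 Infectious HCV cell culture screen: compound-treated cells (1,000/well, pre-plated 4 h) are infected with HCVcc-Cre at roughly 0.5 moi and grown 44 h. Infection is quantified by luciferase signal after 15 min substrate incubation at room temperature.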
# MARV entry inh – Marburg virus entry inhibition; Marburg virus pseudotyped entry inhibition, cell reporter; Potency, µM (highest dose often 37.8 µM), inactives show at the top dose activity change, negative = inhibition, hits mostly inhibitors; 300,000 tested, 1.8% active; calls by dose curve; tested in HEK293 cells; further: potency means the concentration at half of the fitted maximal effect
# HCMV inh – inhibitors of human cytomegalovirus. HFF cells, HCMV-luciferase reporter, 72 h; stronger effect = lower value. activity change, negative = inhibition, % at 57.5 µM. 410,000 tested, 4.5% active. AID 1259415; in the data active means activity change below about -60%; inconclusive means no clear call, values can overlap the other calls; inactive means above about -39%
#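 Cell-based, HFFs, 1000 cells/well, 16 h 37C; cpds in DMSO + HCMV-luc, MOI 1 PFU/cell; 72 h 37C; OneGlo luminescence after 5 min RT; norm. to buffer vs Salinomycin 10uM.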
# LASV entry inh – inhibitors of Lassa virus binding or cell entry; 300,000 tested, 1.2% active; Potency, µM (doses to about 37.9 µM), for inactives: top-dose activity change, negative = inhibition, usual class: inhibitors; Lassa virus pseudotype entry inhibition, cell reporter; calls by dose curve; tested in HEK293 cells; further: potency means the concentration at half of the fitted maximal effect; nearly all actives have a fitted effect of over 50% in size
# * marks the source's active call; other numbers are inactive results; ? = inconclusive; . = no result given; + = active, no number; ! = not active in a repeat; [ ] = dose if it differs, or a comment. Compounds with a hit are over-represented: about 7.9% of the library has one in this group of screens. On the % scale 0 is the no-effect control and ±100 the full control effect.
SMILES,FMDV antiviral,HCV inhibitor,MARV entry inh,HCMV inh,LASV entry inh
O=c1c(S(=O)(=O)c2ccccc2)cn(Cc2ccccc2)c2cc(N3CCOCC3)c(F)cc12,-8%,.,.,-27,?
CCCCOc1ccc(C(=O)OCC(=O)NC2CCCC2)cc1,-25%,10%,2%,-100*,?
CC1CCN(CCCCOc2ccc(Cl)cc2)CC1,-9%,?,7.9µM*,.,6%[46.1 µM]
CC1(C(=O)NCc2ccco2)Cc2c(-c3cccc(C(F)(F)F)c3)ccnc2O1 (stereo not drawn),0%,.,.,-38,.
CC(NC(=O)CCCn1c(=O)c2cccn2c2cccnc21)c1ccccc1 (stereo not drawn),2%,.,.,-65*,-4%[46.1 µM]
CCOc1cc(CNC(=O)CCCn2c(=O)c3cccn3c3cccnc32)cc(OCC)c1OCC,-1%,?,?,?,16%[46.1 µM]
COc1ccc2nc(N=Nc3ccc(N(C)C)cc3)sc2c1,13µM*,4%,?,25,?
CC(=O)N1CCN(c2ccc(NCc3ccc(Br)o3)cc2)CC1,-22%,.,.,-62*,.
COc1ccccc1N1CCN(C(=O)C2CCCN(S(=O)(=O)c3ccc4c(c3)oc(=O)n4C)C2)CC1 (stereo not drawn),25µM*,?,?,-60*!,?
COC(=O)[C@@H]1C[C@@H](NC(=O)c2ccc(C(F)(F)F)cc2)CN1Cc1cccc(O)c1,10%,.,.,.,.
COc1ccc(CNC(=O)COC(=O)C2CCC(C(C)(C)C)CC2)cc1 (stereo not drawn),?,13%,?,-77*,?
CC(=O)OC[C@H]1O[C@H](c2ccc(C(C)=O)cc2)C=C[C@@H]1OC(C)=O,.,.,2%[14.2 µM],.,.
O=C(/C=C/c1ccc2c(c1)OCO2)c1ccc[nH]1,30%,-2%,?,-7,?
CN(Cc1ccc(OC(F)F)cc1)C(=O)C1CCN(S(=O)(=O)c2ccc3c(c2)OCCO3)CC1,?,6.3µM*,.,-36,.
Cc1nc(N2CCCCC2)sc1C(=O)c1ccc(SCCO)c([N+](=O)[O-])c1,32µM*,1.1µM*,?,?,?
CCn1c(-c2ccccc2F)nc2cc(NC(C)=O)cc(C(=O)N(C)Cc3cn(C)nc3C)c21,-10%,.,.,.,.
CS(=O)(=O)N1Cc2ccccc2CC1C(=O)OCC(=O)NCCc1ccc(S(N)(=O)=O)cc1 (stereo not drawn),12%,-2%,?,-28,?
CCN(CC)CCN(C(=O)c1ccc2c(c1)CCCC2)c1nc2ccc(OC)cc2s1,?,?,?,-2,-22%
COc1ccc(Cc2nc(C(=O)Nc3ccc(F)cc3)cs2)cc1,-1%,10µM*,-24%[46.1 µM],-25,-5%
Cc1ccc(C(=O)COC(=O)c2ccc3c(c2)C(=O)N(c2cccc4ncccc24)C3=O)cc1,?,-8%,?,-94*,?
Cc1ccc(C)n1C1C(=O)N(Cc2ccc(C(F)(F)F)cc2)c2c(F)cccc21 (stereo not drawn),.,.,.,-35,.
O=C(Nc1ccc(Cl)cc1)/C(=C/c1cccc(O)c1)c1nc2ccccc2s1,10µM*,13µM*,?,-98*,?
O=C(NCc1cccnc1)c1cccc(Cl)c1,-1%,14%,0%,-61*,-8%
Cc1noc(C)c1CSc1nc2sc(C)c(C)c2c(=O)n1C1CCCC1,10%,?,12µM*,16,-23%
Cc1nn(C)c(C)c1CNC(=O)c1cc2n(n1)C(C(F)(F)F)CC(c1cccs1)N2 (stereo not drawn),.,?,-29%,-69*,-14%
SMILES,FMDV antiviral,HCV inhibitor,MARV entry inh,HCMV inh,LASV entry inh
S=C(NCc1ccco1)N/N=C/c1cccnc1,-6%,7%,.,-68*,.
Cc1ccccc1C(=O)NC(CC(C)C)C(=O)Nc1ccc(F)c([N+](=O)[O-])c1 (stereo not drawn),-16%,21%,?,-104*,?
O=[N+]([O-])c1ccc(-c2nc3ccc([N+](=O)[O-])cc3[nH]2)cc1,?,?,-6%,4,?
COc1cccc(N2CCN(C(=O)C3CCN(S(=O)(=O)c4ccc5c(c4)CC(C)N5C(C)=O)CC3)CC2)c1 (stereo not drawn),?,11µM*,.,-20,.
O=[N+]([O-])c1cccc(/C([O-])=C(/C(=S)Nc2ccccc2)[n+]2ccccc2)c1,32%,8%,?,1,9%
CCOc1c2ccc(C(=O)NC3CCCc4ccccc43)cc2nn1C (stereo not drawn),37%,?,.,?,.
OCCNc1c2c(nc3ccccc13)CCCC2,-22%,-3%,-20%[46.1 µM],13,2%
O=C(CCCN1C(=O)/C(=C/c2ccccc2Cl)SC1=S)NNC(=O)c1ccc(Cl)cc1,7.9µM*,-12%,.,-75*,.
Cc1ccc(C(=O)NCCCN2CCOCC2)c(Cl)c1,29%,10%,?,100,?
Cc1cc(/C=N/n2c(COc3ccccc3C)nc3ccccc3c2=O)c(O)c([N+](=O)[O-])c1,15%,?,1%,-92*,.
COc1ccc(/C=N/NC(=O)CSCC(=O)Nc2ccccc2)cc1,0%,0%,.,22,.
CC(=O)NC(c1ccco1)c1cc(F)c2cccnc2c1O (stereo not drawn),-23%,.,.,-67*,.
COC(=O)C1=C(C(=O)OC)[C@@H]2N(Cc3ccccc3)c3ccccc3[C@@]23CCC(=O)N(CC2CCCCC2)C3=N1,.,.,11%[14.2 µM],.,.
COc1cccc(/C(O)=C2\C(=O)C(=O)N(c3ccccn3)C2c2ccccc2OC)c1 (stereo not drawn),9%,4%,1%,15,5%
CCc1c(N)nc(N)nc1Nc1ccc(C)c(C)c1,?,-25%,?,-33,2%[46.1 µM]
c1ccc(-c2nc3nc4ccccc4nc3n2Cc2ccco2)cc1,23%,-17%,-12%,66,?
Cc1cc(C)c(NC(=S)NC(=O)c2ccccc2)cc1C,0%,.,.,34,.
COc1ccc(CN(C)C(=O)C2CCN(S(=O)(=O)c3cccs3)CC2)cc1F,-24%,13%,.,29,.
O=C1NC[C@H](Cc2ccccc2)N(C[C@H]2CCCN2C[C@H](Cc2ccccc2)N2C[C@H](Cc3ccc(O)cc3)N(CCc3ccccc3)C(=O)C2=O)C1=O,-19%,4%,.,-73*,.
Cc1ccccc1CN1CCc2c(OCC(=O)N3CCCc4ccccc43)cccc2C1=O,40µM*,13µM*,?,-62*,?
O=C1Nc2ccc(F)cc2C12SCCS2,-4%,-12%,-8%,-107*,?
O=C(NCc1ccccc1)c1cccc(N2CCCS2(=O)=O)c1,-8%,.,.,3,29%[46.1 µM]
COc1ccc(CCC(=O)OCC(=O)Nc2c(C)n(C)n(-c3ccccc3)c2=O)cc1,-1%,0%,.,18,.
C=CCN1C(=O)N/C(=C/c2ccc(N3CCOCC3)o2)C1=O,.,-1%[0.335 µM],?,-63*,-20%
Cc1ccc(C(c2nnnn2CCc2ccccc2)N2CCSCC2)cc1 (stereo not drawn),19%,-29%,2.2µM*,?,?
CC[N+](C)(C)CC/C=C1/c2ccccc2Sc2ccc(Cl)cc21,-8%,-13%,-20%[14.2 µM],11,8%
Cc1sc2ncnc(N3CCC(C(=O)Nc4nnc(CC(C)C)s4)CC3)c2c1C,-15%,-22%,-11%[46.1 µM],9,27%
